The text below walks through data of PubChem BioAssay.

Calls of active or inactive are those of the source.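 Rule for the calls, unless noted: active = fluorescence slope after compound addition differing from the mean of all screened samples at 99.7% confidence, in either direction; inactive = the rest.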

The nature of assay [1]: inhibitors of TNFa-induced NFkB p65 translocation, primary screen, imaging, HUVEC, MLSMR starter and 10KST1 sets (AID 438;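 active = inhibition above 20% together with a positive visual image hit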;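 note: compound added about 3h40 before a 20 min TNFalpha stimulation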;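 for inhibition: signal is the nuclear over cytoplasmic p65 intensity ratio per well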). The conditions noted are these: HUVEC TNFa-induced p65 nuclear translocation; cell count: measured here: nuclei count (cytotoxicity indicator), at 2.08 µM; inhibition: at 2 µM, stronger effect = higher value, 0% TNFa-plus-vehicle, 100% no-TNFa wells.
Assay [2] is described as follows: reduction of polyQ htt aggregates in cells – imaging, exon1htt(103Q)mCFP cells, high-content imaging, primary screen (AID 483;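 active = visual image review flags a hit and inhibition of aggregation exceeds 20%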;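 note: compound exposure lasted 3 days before fixation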;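 for nuclei count: percent of the per-plate median nuclei count of sample wells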). Particulars: exon1htt(103Q)mCFP cell line, aggregate imaging, at 2 µM; inhibition of aggregation: stronger effect = higher value; nuclei count: measured here: cell count, toxicity.
A short description of assay [3]: endothelial E-selectin expression blockers – imaging, HUVEC, immunofluorescence, MLSMR starter and 10KST1 sets, primary screen (AID 487;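 active = visually confirmed hit in the image check and inhibition above 20%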;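 for inhibition: signal is fraction of cell area covered by stained E-selectin grains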;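 for nuclei count: 100% = median nuclei count of all wells on the same plate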). Particulars: HUVEC TNFalpha-induced E-selectin immunofluorescence imaging, at 2 µM; inhibition: stronger effect = higher value; nuclei count: measured here: cell number, toxicity.
In assay [4] the target is Voltage-gated potassium channel subunit beta-2 (Rattus norvegicus) (UniProt P62483). As to the kind of experiment: inhibitors of rat Kvbeta2 reductase activity – biochemical, NADPH fluorescence, primary screen (AID 622;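 active = fluorescence slope higher than the sample average by over 3 SD, cut at about -0.22 in these data, passing the limit was not always enough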;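 note: slope of raw intensity against log time taken from 70 to 1610 s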). Particulars: recombinant KvBeta, 4-cyanobenzaldehyde reduction, at 10 µM, stronger effect = higher value.
The target is the same in assay [5]. Kind of assay: enhancers of rat Kvbeta2 NADPH turnover – biochemical, NADPH fluorescence, primary screen (AID 623;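 active = NADPH fluorescence slope more negative than the mean of all samples by about 3 SD, 99.7% confidence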;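 note: fluorescence intensity change per second fitted from 20 to 320 s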). The conditions noted are these: Recombinant KvBeta, NADPH fluorescence decrease slope, 10 min; at 10 µM; stronger effect = lower value.
In assay [6] the target is Alpha-2C adrenergic receptor (Homo sapiens) (UniProt P18825). As to the kind of experiment: compounds altering alpha2C-coupled GIRK flux – cell-based, HEK293 alpha2C/GIRK1/2, thallium flux, primary screen (AID 624).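 Note: slope of fluorescence ratio to pre-addition baseline per second over 15 to 24 s.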 Particulars: thallium flux BTC fluorescence, at 10 µM, actives lie on both sides.
Assay [7] can be described thus: blockers of RIG-like receptor reporter activation – cell-based, Sendai virus stimulus, luciferase, 10K MLSCN set, TLR/RLR signaling modifier project, primary screen (AID 602276;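 active = inhibition at or above 50% at 10 µM; inactive = inhibition below 50%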;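 note: firefly luciferase from ISG56 promoter only with Renilla not read in this screen; 0% = Sendai virus plus DMSO and 100% = medium plus DMSO without virus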). The conditions noted are these: HEK293 RL24 IRF3 luciferase reporter, at 10 µM, stronger effect = higher value.
A short description of assay [8]: TLR3 IRF3 reporter activation blockers – cell-based, poly I:C stimulus, luciferase, 10K MLSCN set, primary screen (AID 602277;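 active = inhibition of the reporter signal at or above 50%; inactive = inhibition below 50%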). The conditions noted are these: HEK293-TLR3 RL24 IRF3 luciferase reporter, at 10 µM, stronger effect = higher value. On the technique in general: A reporter such as luciferase makes a cellular process visible.

Alpha-2C adrenergic receptor (Homo sapiens), sequence (P18825 whole entry, looked up): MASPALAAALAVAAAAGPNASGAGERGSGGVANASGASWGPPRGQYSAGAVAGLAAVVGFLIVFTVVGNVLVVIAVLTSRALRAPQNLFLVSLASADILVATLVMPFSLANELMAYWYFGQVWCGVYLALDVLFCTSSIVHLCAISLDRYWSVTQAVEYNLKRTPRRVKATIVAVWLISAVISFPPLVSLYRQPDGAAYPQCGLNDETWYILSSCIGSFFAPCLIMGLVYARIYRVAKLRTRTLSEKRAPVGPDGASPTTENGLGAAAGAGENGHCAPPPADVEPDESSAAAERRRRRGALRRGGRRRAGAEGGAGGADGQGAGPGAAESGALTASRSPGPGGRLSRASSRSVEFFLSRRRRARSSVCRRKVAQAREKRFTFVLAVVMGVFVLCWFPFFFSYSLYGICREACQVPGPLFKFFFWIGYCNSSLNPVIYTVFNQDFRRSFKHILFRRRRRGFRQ
Voltage-gated potassium channel subunit beta-2 (Rattus norvegicus), sequence (P62483 whole entry, looked up): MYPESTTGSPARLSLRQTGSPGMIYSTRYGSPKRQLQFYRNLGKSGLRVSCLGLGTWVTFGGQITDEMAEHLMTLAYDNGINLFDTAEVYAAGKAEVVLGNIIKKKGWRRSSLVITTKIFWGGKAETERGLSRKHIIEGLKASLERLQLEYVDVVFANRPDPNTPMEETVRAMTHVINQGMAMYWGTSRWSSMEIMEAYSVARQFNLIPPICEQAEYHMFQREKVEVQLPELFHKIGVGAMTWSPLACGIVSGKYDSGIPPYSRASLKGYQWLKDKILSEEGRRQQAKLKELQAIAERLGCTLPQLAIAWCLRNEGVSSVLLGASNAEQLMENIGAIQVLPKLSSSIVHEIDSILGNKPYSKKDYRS

With `Cc1ccc2nc(NC(=O)CN(C)S(=O)(=O)c3cccc4nsnc34)sc2c1`, the cell count in assay [1] was 379. Moreover, the inhibition – broadly, the change of the read-out against control, counted positive when it falls – in assay [1] was -5.3% (inactive); in assay [3], -38.2% (inactive); in assay [7], 32.6% (inactive); in assay [8], 25% (inactive). The inhibition of aggregation in assay [2] is -0.2% (inactive). The nuclei count in assay [2] was 113%; in assay [3], 101%. Also, in assay [4], the fluorescence slope is -0.41 (inactive). Moreover, the NADPH fluorescence slope in assay [5] was -4.4e-05 (inactive). In addition, the slope in assay [6] is 0.00524 (inactive).

Take `CC(=O)c1cc(Cl)ccc1OC(=O)c1ccco1`: the cell count in assay [1] was determined as 475. For the same compound, the inhibition in assay [1] was 0.5% (inactive); in assay [3], -48.1% (inactive); in assay [7], 18.4% (inactive); in assay [8], 21% (inactive). In addition, in assay [2], the inhibition of aggregation is -8.1% (inactive). In addition, the figures for the nuclei count in assay [2] and in assay [3] were 106% and 124%, respectively. For the same compound, the fluorescence slope in assay [4] is -0.475 (inactive). The NADPH fluorescence slope in assay [5] was -9e-05 (inactive). Moreover, in assay [6], the slope is 0.00476 (inactive).

`COc1ccc(Cc2nnc(NC(=O)Cc3cccs3)s2)cc1`: the cell count in assay [1] is 674. For the same compound, the inhibition was -27.6% (inactive) in assay [1], 14.9% (inactive) in assay [3], -11% (inactive) in assay [7] and 100% (active) in assay [8]. In addition, the inhibition of aggregation in assay [2] is 8.6% (inactive). For the same compound, the nuclei count in assay [2] is 105%; in assay [3], 101%. In assay [4], the fluorescence slope is -0.568 (inactive). Moreover, the NADPH fluorescence slope in assay [5] is 2.7e-05 (inactive). Moreover, in assay [6], the slope was 0.0056 (inactive).

Turning to `O=C(NCC(c1cccnc1)N1CCOCC1)c1cccs1` (centres undefined), the cell count in assay [1] amounted to 357. For the same compound, the inhibition in assay [1] is 9.8% (inactive); in assay [3], -81% (inactive); in assay [7] it was 5.49% (inactive); in assay [8] it was 10.9% (inactive). For the same compound, the inhibition of aggregation in assay [2] was -3.5% (inactive). Besides, the nuclei count in assay [2] was found to be 97.5%; in assay [3] it was 123%. Besides, the fluorescence slope in assay [4] is -0.414 (inactive). Moreover, the NADPH fluorescence slope in assay [5] is -1.2e-05 (inactive). Besides, the slope in assay [6] was 0.00412 (inactive).

Take `CCCN1CCN(CCCNC(=O)Cn2ncc3c4ccccc4n(C)c3c2=O)CC1`: in assay [1], the cell count came out at 509. Moreover, the inhibition was -3% (inactive) in assay [1], -61.4% (inactive) in assay [3], -2.18% (inactive) in assay [7] and 34.8% (inactive) in assay [8]. Moreover, the inhibition of aggregation in assay [2] is -2.1% (inactive). The nuclei count in assay [2] was found to be 101%; in assay [3], 110%. Besides, the fluorescence slope in assay [4] was -0.615 (inactive). The NADPH fluorescence slope in assay [5] was 2.2e-07 (inactive). In addition, the slope in assay [6] is 0.00665 (inactive).

As for `COc1ccc(OC)c(S(=O)(=O)NCCC2=CCCCC2)c1`, the cell count in assay [1] amounted to 677. In addition, the inhibition was -3.6% (inactive) in assay [1], 16.5% (inactive) in assay [3], -1.71% (inactive) in assay [7] and 24.3% (inactive) in assay [8]. Moreover, in assay [2], the inhibition of aggregation is -18.8% (inactive). In addition, the nuclei count in assay [2] came out at 91.5%; in assay [3], 95%. The fluorescence slope in assay [4] was -0.486 (inactive). In addition, in assay [5], the NADPH fluorescence slope was -4.4e-05 (inactive). Besides, the slope in assay [6] is 0.00446 (inactive).

Take `CCCSc1nc2c(cnn2-c2ccc(Cl)cc2)c(=O)[nH]1`: the cell count in assay [1] is 213. In addition, the inhibition was -1.3% (inactive) in assay [1], -40.2% (inactive) in assay [3], 16% (inactive) in assay [7] and 14.5% (inactive) in assay [8]. For the same compound, in assay [2], the inhibition of aggregation was -9.2% (inactive). Also, the nuclei count in assay [2] came to 108%; in assay [3] it was 122%. For the same compound, the fluorescence slope in assay [4] was -0.609 (inactive). Further, in assay [5], the NADPH fluorescence slope is -1.8e-05 (inactive). The slope in assay [6] is 0.011 (inactive).

`CCOC(=O)N1CCN(C(c2ccc(Cl)cc2)c2sc3nc(C)nn3c2O)CC1` (centres undefined): in assay [1], the cell count stood at 709. Besides, the inhibition was -8% (inactive) in assay [1], -25% (inactive) in assay [3], 9.66% (inactive) in assay [7] and 19.5% (inactive) in assay [8]. Moreover, in assay [2], the inhibition of aggregation was 0.3% (inactive). The nuclei count in assay [2] was determined as 104%; in assay [3], 106%. Further, the fluorescence slope in assay [4] is -0.412 (inactive). In addition, the NADPH fluorescence slope in assay [5] is -3.7e-05 (inactive). Moreover, the slope in assay [6] is 0.00503 (inactive).

`COc1ccc(N2C(=O)CC(N3CCCC4CCCCC43)C2=O)cc1` (centres undefined): the cell count in assay [1] amounted to 577. Also, the inhibition was -11.4% (inactive) in assay [1], -13.4% (inactive) in assay [3], 8.26% (inactive) in assay [7] and 35.7% (inactive) in assay [8]. The inhibition of aggregation in assay [2] is 3.7% (inactive). The nuclei count in assay [2] worked out at 107%; in assay [3], 79.8%. In addition, the fluorescence slope in assay [4] was -0.423 (inactive). The NADPH fluorescence slope in assay [5] is -3.7e-05 (inactive). The slope in assay [6] is 0.00354 (inactive).

In the case of `O=C(COC(=O)C1CC1)c1c[nH]c2ccccc12`, the cell count in assay [1] was 468. The inhibition in assay [1] is 4.3% (inactive); in assay [3], -24.9% (inactive); in assay [7], -49.1% (inactive); in assay [8], -96.8% (inactive). Further, the inhibition of aggregation in assay [2] is 3% (inactive). Further, the nuclei count amounted to 114% in assay [2] and 103% in assay [3]. Moreover, the fluorescence slope in assay [4] was -0.587 (inactive). The NADPH fluorescence slope in assay [5] was -2.6e-05 (inactive). The slope in assay [6] is 0.00646 (inactive).

For `COc1cccc(-c2noc(C3CCCN(C(=O)Cc4ccccc4)C3)n2)c1` (centres undefined), the cell count in assay [1] was 276. Further, the inhibition in assay [1] was -2.8% (inactive); in assay [3], 18.4% (inactive); in assay [7], 9.8% (inactive); in assay [8] it was 14.1% (inactive). For the same compound, the inhibition of aggregation in assay [2] was 5.5% (inactive). Also, the nuclei count in assay [2] stood at 109%; in assay [3] it was 115%. For the same compound, the fluorescence slope in assay [4] is -0.609 (inactive). Also, the NADPH fluorescence slope in assay [5] was -8.5e-06 (inactive). The slope in assay [6] was 0.00584 (inactive).

With `CC(NC(=O)C1CCCN(S(=O)(=O)c2cccs2)C1)c1ccccc1` (centres undefined), the cell count in assay [1] turned out to be 816. In addition, the inhibition in assay [1] was -1.4% (inactive); in assay [3], -1.1% (inactive); in assay [7], 12.2% (inactive); in assay [8] it was 34.2% (inactive). In assay [2], the inhibition of aggregation was -6.6% (inactive). Also, the values for the nuclei count in assay [2] and in assay [3] were 106% and 112%, respectively. The fluorescence slope in assay [4] is -0.583 (inactive). The NADPH fluorescence slope in assay [5] is -4.2e-05 (inactive). Further, the slope in assay [6] is 0.00498 (inactive).

Take `CCc1ccc2[nH]c(=O)c(C(c3nnnn3CC3CCCO3)N3CCCc4ccccc43)cc2c1` (centres undefined): in assay [1], the cell count was 339. For the same compound, the inhibition is -8.5% (inactive) in assay [1], 22.4% (inactive) in assay [3], 22.7% (inactive) in assay [7] and 32.6% (inactive) in assay [8]. Further, in assay [2], the inhibition of aggregation was 12.7% (inactive). The results for the nuclei count in assay [2] and in assay [3] were 87.5% and 97.3%, respectively. Also, the fluorescence slope in assay [4] was -0.422 (inactive). Moreover, the NADPH fluorescence slope in assay [5] was -4.4e-05 (inactive). The slope in assay [6] is 0.00442 (inactive).

As to `CCn1c(C(=O)N2CCC(C(=O)NCc3ccc4c(c3)OCO4)CC2)cc2sccc21`, the cell count in assay [1] was 505. The inhibition in assay [1] is -0.9% (inactive); in assay [3] it was -65.2% (inactive); in assay [7], 14.9% (inactive); in assay [8] it was -2.44% (inactive). In assay [2], the inhibition of aggregation was -30.3% (inactive). Besides, the nuclei count was 75.4% in assay [2] and 120% in assay [3]. Besides, in assay [4], the fluorescence slope is -0.508 (inactive). Also, the NADPH fluorescence slope in assay [5] is -5.3e-05 (inactive). Besides, in assay [6], the slope is 0.00644 (inactive).
